Measurements published in PubChem BioAssay AID652154 (Broad Institute, 2013).
Among all 360,000 compounds or so, about 4,200 (1.2%) were called active. What follows is part of a selection rich in actives, with near analogues and random picks from the rest. Values without a mark were called inactive.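 The calls were made as follows: active = mean replicate inhibition at least 60% with every replicate also reaching 60%; inconclusive = only one of the two criteria is met; inactive = mean below 60% and not all replicates reaching 60%.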

Assay: inhibitors of PAX8-driven TPO luciferase reporter, primary screen, RMG-I cells, single concentration (AID 652154);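 also: luciferase light reporting Pax8 driven TPO promoter activity; plate controls were median of neutral control wells for no effect and mitoxantrone controls for full effect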
Settings: SteadyGlo, 24 h, at 12.6 µM, active compounds read high

Structure (SMILES)	inhibition
O=C(C[C@H]1CC[C@@H](NC(=O)Nc2cc(F)ccc2F)[C@@H](CO)O1)NCc1ccncn1	0.809%
C[C@@H]1CN([C@H](C)CO)C(=O)c2cc(C#Cc3cccnc3)cnc2O[C@@H]1CN(C)Cc1ccc(F)cc1	-16.3%
COc1ccc(CN(C)C[C@H]2Oc3c(NS(=O)(=O)c4ccc(Cl)cc4)cccc3C(=O)N([C@H](C)CO)C[C@H]2C)cc1	5.03%
O=c1ccc2c(-c3ccccc3S(=O)(=O)O)c3ccc(O)c(O)c3oc-2c1O	65.9% (active)
COc1ccc(NC(=O)N(C)C[C@H]2Oc3ccc(NC(=O)Cc4cn(C)c5ccccc45)cc3CC(=O)N([C@@H](C)CO)C[C@H]2C)cc1	16.5%
O=C(N[C@H]1CC[C@H](CCn2cc(C3(O)CCCC3)nn2)O[C@H]1CO)C1CC1	13.3%
COc1ccc(C[C@@H]2CCc3cnnn3COC[C@H](c3ccccc3)NC2=O)cc1	1.19%
C[C@@H]1CCCCO[C@@H](CN(C)C(=O)Nc2cccc3ccccc23)[C@H](C)CN([C@@H](C)CO)C(=O)c2cc(NS(=O)(=O)c3ccccc3)ccc2O1	22.1%
C[C@@H]1CCCCO[C@@H](CN(C)S(C)(=O)=O)[C@H](C)CN([C@@H](C)CO)C(=O)c2cc(NS(=O)(=O)c3ccc(F)cc3)ccc2O1	6.52%
CCCN1C[C@@H](C)[C@@H](OC)CN(C)C(=O)c2cc(NC(=O)Nc3cccc(F)c3)ccc2OC[C@@H]1C	13.5%
O=C(Nc1cccc(NC(=O)c2ccccc2[N+](=O)[O-])c1)c1ccccc1Cl	-26.3%
C[C@@H]1CN([C@H](C)CO)C(=O)c2cccc(NC(=O)c3ccncc3)c2O[C@@H]1CN(C)C	-8.91%
CC(=O)N1CC[C@@H]2[C@@H](CO)N(C)c3ccc(-c4ccc(C#N)cc4)cc3[C@@H]21	-6.97%
C[C@@H]1CN([C@H](C)CO)S(=O)(=O)c2ccc(C#CCC3CCCC3)cc2O[C@H]1CN(C)C(=O)CC1CC1	23.3%
C[C@@H]1CN([C@H](C)CO)S(=O)(=O)c2ccc(C#CC3CCCCC3)cc2O[C@H]1CN(C)C(=O)Cc1ccncc1	0.108%
CC(=O)N1[C@@H](CO)[C@@H](c2ccccc2)[C@@H]1CN(C)C(=O)CN1CCOCC1	12.7%
CC(C)(COC(=O)Nc1ccccc1)COC(=O)Nc1ccccc1	-10.7%
C[C@H]1CCCCO[C@@H](CN(C)Cc2ccc3c(c2)OCO3)[C@@H](C)CN([C@@H](C)CO)C(=O)c2cc(NC(=O)c3ccccc3)ccc2O1	10.2%
CCCNC(=O)N1C[C@H]2[C@@H](c3ccccc31)[C@H](CO)N2C(=O)NC(C)C	-13%
CCCCCc1c(-c2cccc(Br)c2)ncn1CCc1ccccc1OC	9.05%
Cn1c(CC(=O)NNC(=O)c2ccccc2F)nc2ccccc21	74.1% (active)

Structure (SMILES)	inhibition
C[C@H]1CN([C@@H](C)CO)S(=O)(=O)c2ccc(C#Cc3ccncc3)cc2O[C@@H]1CN(C)C(=O)Nc1ccc2c(c1)OCO2	101% (active)
CCCNC(=O)N1CC2(C1)[C@H](c1ccccc1)[C@@H](CO)N2Cc1cccc(Cl)c1	8.51%
C[C@@H]1CCCCO[C@H](CN(C)S(=O)(=O)c2ccccc2)[C@@H](C)CN([C@@H](C)CO)C(=O)c2cc(NS(=O)(=O)c3ccccc3)ccc2O1	0.573%
COCC(=O)Nc1ccc2c(c1)OC[C@H](C)N(C(=O)c1cnccn1)C[C@@H](C)[C@H](OC)CN(C)C2=O	-7.83%
Cc1ccccc1S(=O)(=O)N1CC(=O)N2[C@H](CO)[C@H](c3ccc(C#CC4CC4)cc3)[C@@H]2C1	-7.36%
C[C@H](O)C#Cc1ccc2c(c1)O[C@H](CN(C)Cc1cncnc1)[C@H](C)CN([C@@H](C)CO)S2(=O)=O	19.4%
COc1ccc(S(=O)(=O)Nc2ccc3c(c2)C(=O)N([C@@H](C)CO)C[C@H](C)[C@H](CN(C)S(=O)(=O)c2ccc(F)cc2)OCCCC[C@@H](C)O3)cc1	34%
C[C@H]1CCCCO[C@@H](CN(C)Cc2ccc3c(c2)OCO3)[C@@H](C)CN([C@@H](C)CO)C(=O)c2cc(NC(=O)Nc3ccc(F)cc3)ccc2O1	87.4% (active)
O=C(CCOc1ccccc1)NCc1ccccc1	-18.5%
C[C@@H]1CN([C@H](C)CO)C(=O)c2cccc(NC(=O)c3nc4ccccc4s3)c2O[C@H]1CN(C)S(=O)(=O)c1ccc(Cl)cc1	66.2% (active)
COc1cccc2c1C(=O)c1c(O)c3c(c(O)c1C2=O)CC(O)(C(C)=NNC(=O)c1ccc(Cl)c(Cl)c1)CC3OC1CC(N)C(O)C(C)O1 (configuration not stated)	107% (active)
COC(=O)C[C@@H]1CC[C@H]2[C@H](COc3ccc(NC(=O)c4ccccc4F)cc3C(=O)N2C)O1	9.97%
O=c1[nH]c2cccnc2n(CCNc2ncc(C(F)(F)F)cc2Cl)c1=O	-4.25%
C[C@H](CO)N1C[C@H](C)[C@@H](CN(C)Cc2ccccn2)Oc2ncc(C3=CCCC3)cc2C1=O	-41%
O=C(c1ccncc1)N1C[C@@H]2[C@H](c3ccccc31)[C@H](CO)N2C(=O)c1ccncc1	-12.9%
O=C(c1cccnc1)N1CC[C@H]2[C@H](CO)Nc3ccc(-c4ccc(F)cc4)cc3[C@H]21	1.77%
O=C(C[C@@H]1CC[C@@H](NC(=O)CC2CC2)[C@H](CO)O1)NCc1ccc(-c2ccccc2)cc1	2.89%
COC(=O)C(CC#Cc1ccc2c(c1)[C@]1(C(=O)N2)[C@H](c2ccc(O)cc2)N2[C@H](c3ccccc3)[C@H](c3ccccc3)OC(=O)[C@H]2[C@@H]1C(=O)NC[C@H](O)c1ccccc1)C(=O)OC	-24.8%
C[C@@H]1CCCCO[C@@H](CN(C)Cc2ccncc2)[C@@H](C)CN([C@@H](C)CO)C(=O)c2cc(NC(=O)Nc3ccc(F)cc3)ccc2O1	-6.16%
C[C@@H]1CN([C@H](C)CO)C(=O)c2cc(NS(=O)(=O)c3cccs3)ccc2O[C@@H](C)CCCCO[C@H]1CN(C)Cc1ccc(C(F)(F)F)cc1	96.8% (active)
COc1ccc(N2CCN(S(=O)(=O)c3ccc4c(c3)N(C(C)=O)CCO4)CC2)cc1	3.96%
